High-throughput results: PubChem, National Center for Advancing Translational Sciences (NCATS)
DT40 TDP1 CPT: qHTS for Inhibitors of human tyrosyl-DNA phosphodiesterase 1 (TDP1): qHTS in cells in presence of CPT | chicken DT40 Tdp1-/-;hTDP1 cells + 20 nM CPT, ATP luminescence, 48 h | AID 686979, 2013 | Potency, µM (series often up to 46.2 µM), for the others: at the top dose activity change, negative = growth inhibition, usual class: inhibitors | hit rate 12% among 420,000; also: potency is read from the fitted curve at half-maximal effect; nearly all actives have a fitted effect of over 55% in size
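Chicken DT40 Tdp1-/- cells complemented with human TDP1, 400 cells/well, exposed to compounds plus 20 nM camptothecin for at least 48 h at 37 C; viability read as ATP content by CellTiter-Glo luminescence.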
IL1B secr inh: qHTS for Inhibitors of Inflammasome Signaling: IL-1-beta AlphaLISA Primary Screen | activity change, % at 57.5 µM | THP-1 LPS/ATP IL-1B secretion, AlphaLISA, 16 h; stronger effect = lower value | hit rate 4.7% among 360,000; in the data active = activity change below about -50%; inconclusive = mostly about -30% to -49%
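Secreted IL-1B measured by AlphaLISA bead assay after 16 h compound exposure of THP-1 cells; compounds (final up to 57.5 uM) added 1 h before LPS (250 ng/mL) and ATP (1.25 mM) stimulation; lower signal means less secretion.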
HT1080 IDH1KD tx: qHTS for induction of synthetic lethality in tumor cells producing 2HG: qHTS for the HT-1080-IDH1KD cell line. Potency, µM (top dose mostly 46.1 µM), inactives show at the top dose activity, negative = toxicity, actives largely listed as cytotoxic. hit rate 2% among 360,000. AID 686971, 2013. HT-1080 IDH1 knockdown viability, ATP luminescence, 48 h;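 also: potency is read from the fitted curve at half-maximal effect; 0% = DMSO wells and -100% = cell-free medium wells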
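Knockdown cells (IDH1KD HT-1080) received compounds 2 h after plating at 750 cells/well and were kept 48 h at 37 °C in 5% FBS RPMI. A CellTiter-Glo luminescence read gave % activity for curve fitting.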
HT1080-NT tox: qHTS for induction of synthetic lethality in tumor cells producing 2HG: qHTS for the HT-1080-NT fibrosarcoma cell line; HT-1080-NT fibrosarcoma viability, CellTiter-Glo ATP luminescence, 48 h; Potency, µM (doses to about 46.1 µM), for the others: at the top dose activity, negative = less viability, actives largely listed as cytotoxic; hit rate 1.6% among 360,000;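 also: NT is the 2HG producing partner of a matched IDH1 knockdown line; potency is read from the fitted curve at half-maximal effect; 0% = DMSO-treated cells and -100% = media-only wells without cells; nearly all actives have a fitted effect of over 55% in size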
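HT-1080-NT fibrosarcoma cells (2HG-overproducing), 750 cells/well in RPMI with 5% FBS, dosed after 2 h and incubated 48 h at 37C. CellTiter-Glo luminescence normalized to DMSO and no-cell wells; concentration-response curves fitted and classed.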
ELG1 repair inh: qHTS screen for small molecules that inhibit ELG1-dependent DNA repair in human embryonic kidney (HEK293T) cells expressing luciferase-tagged ELG1; HEK293T ELG1-luciferase reporter, luminescence, 16 h; DNA damage induced by 5-fluorouridine; Potency, µM (titrated, usually from 46.1 µM), for the others: top-dose activity change, negative = inhibition, hits mostly inhibitors; hit rate 2.3% among 330,000; AID 504467, 2011; also: potency is read from the fitted curve at half-maximal effect; nearly all actives have a fitted effect of over 55% in size
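Quantitative HTS, concentration-response format. 2,000 cells/well co-treated with 5-fluorouridine and compound, 16 hr in 5% CO2 at 37 °C; ONE-Glo luminescence read after 30 min.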
TDP1 cell noCPT: qHTS for Inhibitors of human tyrosyl-DNA phosphodiesterase 1 (TDP1): qHTS in cells in absence of CPT | DT40 Tdp1-/- hTDP1 cells, no CPT, ATP luminescence, 48 h | Potency, µM (series often up to 46.2 µM), inactives show top-dose activity change, negative = growth inhibition, actives largely listed as inhibitors | hit rate 15% among 420,000; also: potency is read from the fitted curve at half-maximal effect; nearly all actives have a fitted effect of over 55% in size
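Luminescent ATP content (CellTiter-Glo) served as the growth readout. Knockout chicken DT40 cells expressing human TDP1 were exposed to compounds without camptothecin for a minimum 48 hr at 37 °C.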
* = called active by the depositor; ? = inconclusive; nt = not tested or not shown. An excerpt weighted towards active compounds, which were near 19% of everything screened. Unless noted, calls follow the shape of the dose curve; as a rule, active = well fitted curve in the direction sought with a large enough effect; inconclusive = small, poorly fitted or top-dose-only effect, or another doubt; inactive = no such curve, though single readings can be large; an effect the other way counts as inactive or inconclusive. Unless noted, % is scaled to controls: 0 for no effect and ±100 for the full control effect.

SMILES | DT40 TDP1 CPT | IL1B secr inh | HT1080 IDH1KD tx | HT1080-NT tox | ELG1 repair inh | TDP1 cell noCPT
O=C(CN1CCN(c2ccc(C(F)(F)F)cn2)CC1)NCc1ccc2c(c1)OCO2 | -42% | -10 | -8% | -18% | -4% | ?
O=C1CCCCC1Sc1nnc(Cc2cccs2)n1CCc1ccccc1 (stereo not given) | ? | ? | -5% | -11% | -16% | 23µM*
COc1ccc(-c2nn(-c3ccccc3)cc2C(=O)Nc2nccs2)cc1 | ? | ? | -22% | -22% | 6.5µM* | ?
COc1cc(C2N=C(N)Nc3nc4ccccc4n32)ccc1OCCC(C)C (stereo not given) | 23µM* | nt | nt | nt | nt | 18µM*
CCc1ccccc1Nc1nn2c(=O)c3ccc(C(=O)NCCC4=CCCCC4)cc3nc2s1 | 16µM* | nt | nt | nt | nt | 15µM*
CCc1nc(SCC(=O)Nc2ccc(OC)cc2[N+](=O)[O-])n[nH]1 | -19% | 0 | -1% | 7% | -11% | -4%
CCOc1ccccc1CNC(=O)c1ccc2c(c1)N(Cc1ccc(C)cc1)CCS2 | 18µM* | nt | nt | nt | nt | 9.2µM*
O=C(CSc1c2c(nc3ccc(Cl)cc13)CCCC2)N1CCN(C(=O)c2ccco2)CC1 | 15µM* | -79* | ? | -28% | nt | 21µM*
O=C(NN=Cc1cccc2ccccc12)C1CC1 | -26% | 12 | -11% | 4% | nt | ?
COC(=O)c1cccc(OCC(O)Cn2cnc3cc(C)c(C)cc32)c1 (stereo not given) | ? | 16 | 0% | 3% | ? | ?
Cc1ccc(-n2nc3c(=O)n(CCCC(=O)NCc4cccc(Cl)c4)nc(C)c3c2C)cc1 | 23µM* | -23 | ? | -12% | -18% | ?
O=C(Nc1ccc(Cl)cc1)c1csc([C@@H]2O[C@H](CO)[C@@H](O)[C@H]2O)n1 | ? | 17 | 1% | ? | nt | ?
Cc1cc(C)c2nc(NC(=O)[C@@H](NC(=O)c3cccc(S(=O)(=O)N4CCOCC4)c3)C(C)C)sc2c1 | 16µM* | -8 | -21% | -10% | 1% | ?
CN(C)c1ccc(/C=[N+]2\C(=O)CC(=O)NC2=O)cc1 | 7% | nt | nt | nt | nt | 1%
O=C(NC1CCCC1)c1ccc(CSc2nc3ccncc3n2Cc2ccc(F)cc2)cc1 | ? | 3 | -12% | -1% | ? | 16µM*
Clc1ccc(Sc2cc(N3CCOCC3)nc(-c3ccccc3)n2)cc1 | ? | 0 | 13% | 2% | -6% | 29µM*
COCc1[nH]nc2c1C(c1ccnc3ccccc13)C(C#N)=C(N)O2 (stereo not given) | 18µM* | -25 | 8% | -3% | 11% | 9.2µM*
CC(Sc1nc2ccccc2c(=O)n1C)C(=O)NC1CCCCC1C (stereo not given) | 4.1µM* | -4 | -7% | -3% | 8% | 2.3µM*
CCCCn1cnc2c(SCc3cccc(F)c3)nc(N)nc21 | -23% | -25 | -15% | -15% | nt | ?
COc1ccc(-c2cc(C(=O)N(C)CC(=O)Nc3cccc(F)c3)c3ccccc3n2)cc1 | 16µM* | -56* | ? | -35% | ? | ?
O=C(NNC1=Nc2cccc3cccc1c23)c1ccc(Br)cc1 | 12µM* | 55 | -29% | 0% | -7% | 13µM*
Oc1ccc(C(=Nc2ccccc2)c2ccccc2)c(O)c1 | 1% | -12 | -11% | -2% | nt | -15%
CCN(CC)S(=O)(=O)c1ccc(NC(=O)C2CCCN(C(=O)c3ccc(Cl)cc3)C2)cc1 (stereo not given) | 16µM* | -9 | -3% | -5% | 18µM* | 23µM*
C[C@H]1CN([C@@H](C)CO)S(=O)(=O)c2ccc(C#CC3(O)CCCC3)cc2O[C@@H]1CN(C)C(=O)Cc1cccnc1 | -24% | 30 | 7% | 2% | nt | -19%
CN(C)c1nc(OCCNC(=O)Nc2ccccc2)nc(N2CCOCC2)n1 | 23µM* | -10 | -5% | -6% | -19% | -78%
SMILES | DT40 TDP1 CPT | IL1B secr inh | HT1080 IDH1KD tx | HT1080-NT tox | ELG1 repair inh | TDP1 cell noCPT
COc1cc(CN2CCC3(CC2)CC3C(=O)Nc2ccc3sc(C)nc3c2)ccc1F (stereo not given) | -8% | nt | nt | nt | nt | -15%
Cc1cccc(Cn2c(COc3ccc(Cl)cc3)nc3ccccc32)c1 | 23µM* | nt | nt | nt | nt | 16µM*
O=C1N(Cc2cccc(Cl)c2)C[C@@H]2C[C@@H](c3cccc4ncccc34)N3CCC[C@@]123 | 23µM* | -74* | -8% | -27% | ? | 23µM*
COc1ccc2nc(NCc3ccccc3)[nH]c2c1 | ? | -102* | ? | ? | ? | 15µM*
COc1ccc(C2=NN(C(=O)c3cccc([N+](=O)[O-])c3)C(c3cccc([N+](=O)[O-])c3)C2)cc1 (stereo not given) | 3% | -4 | -13% | -4% | 14% | -14%
O=c1c(-c2cc3ccccc3[nH]2)nc2ccccc2n1C(CCc1ccccc1)c1nc2ccccc2[nH]1 (stereo not given) | ? | -22 | ? | ? | nt | 18µM*
Cc1nc2ccc(S(=O)(=O)CCC(=O)Nc3ccc(Cl)cc3)cc2s1 | -14% | nt | nt | nt | nt | -16%
NC(=O)[C@H]1O[C@@H](O)[C@H](O)[C@@H](O)[C@@H]1O | -2% | nt | nt | nt | nt | -17%
N/C(=N\OCc1ccc([N+](=O)[O-])cc1)c1ccncc1 | -5% | 12 | 1% | 21% | ? | -9%
COc1ccc(Cl)cc1NC(=O)C1CCN(c2ncnc3c2nc2n3CCCCC2)CC1 | 16µM* | nt | nt | nt | nt | 9.2µM*
COc1ccc(CN2C(=O)N(c3ccccc3)C(=O)C2c2ccccc2)cc1COc1ccc(NC(C)=O)cc1 (stereo not given) | 10µM* | nt | 7% | 0% | nt | 8.9µM*
CCCC#Cc1ccc2c(c1)O[C@H](CN(C)C(=O)CC1CC1)[C@H](C)CN([C@@H](C)CO)S2(=O)=O | ? | -14 | -5% | -14% | nt | 18µM*
COc1ccc(OCC(=O)NCc2ccc3c(c2)CCN3C(=O)c2cccc(C)c2)cc1 | 1.8µM* | nt | nt | nt | nt | 1.8µM*
Nc1c(Br)cc(Br)c2c1-c1ccc([N+](=O)[O-])cc1C2 | -22% | 2 | -26% | 2% | nt | -5%
